Calls of active or inactive are those of the source.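 How the source made its calls: active means inhibition above 20% together with a positive visual image hit; inconclusive means visual image hit but inhibition not above 20%; inactive means no visual image hit.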
Experiment: inhibitors of TNFa-induced NFkB p65 translocation, primary screen, imaging, HUVEC, MLSMR starter and 10KST1 sets (AID 438);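 further: compound added about 3h40 before a 20 min TNFalpha stimulation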;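 on inhibition: signal is the nuclear over cytoplasmic p65 intensity ratio per well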
Details: HUVEC TNFa-induced p65 nuclear translocation; cell count: measured here: nuclei count (cytotoxicity indicator), at 2.08 µM; inhibition: at 2 µM, stronger effect = higher value, 0% TNFa-plus-vehicle, 100% no-TNFa wells
For Cn1c(=O)c2c(-c3ccccc3)n(CCCN3CCOCC3)cc2n(C)c1=O, the inhibition was 7.9% (inactive) and the cell count was 953.
In the case of CCc1ccc(Nc2cc(=O)n(C3CCCCC3)c(=O)[nH]2)cc1, the cell count is reported as 385 and the inhibition is reported as 3.9% (inactive).
For CCC(C(=O)N1CCc2cc(OC)c(OC)cc2C1)c1ccccc1 (stereo not given), the cell count was 598 and the inhibition was 5% (inactive).
With COc1ccccc1N(CC(=O)NCc1ccccn1)S(C)(=O)=O the cell count was 355 and the inhibition was -7.9% (inactive).
With Cc1cc2cc(CCNC(=O)CC(C)C)c(=O)[nH]c2cc1C the inhibition was -5.8% (inactive) and the cell count was 633.
With CC1(C)CC(=O)C=C(Nc2ccc(OCC(F)(F)C(F)F)cc2)C1 the cell count was 362 and the inhibition was -0.3% (inactive).
With Cn1nc(C(=O)N2CCOCC2)c2ccccc2c1=O the cell count was 321 and the inhibition was 5.2% (inactive).
For S=c1[nH]ncn1-c1ccccn1, the cell count was 681 and the inhibition was -11% (inactive).
In the case of Cc1ccccc1N1C(N)=NC(N)=NC1(C)C, the inhibition is reported as -9.8% (inactive) and the cell count is reported as 635.
With O=C(Cn1nnc(-c2ccc(CN3CCOCC3)cc2)n1)NC1CCCCC1 the cell count was 447 and the inhibition was 0.3% (inactive).
In the case of CCCCC(=O)Nc1ccc(NC(=O)C2CC2)nc1, the cell count is reported as 558 and the inhibition is reported as 19.2% (inactive).
For CCOC(=O)c1ccc(NC(=O)Cn2cc3c(n2)CCC(C)C3)cc1 (stereo not given), the inhibition was -3.7% (inactive) and the cell count was 711.
In the case of Cn1c(SCC(=O)N2CCN(c3cccc(Cl)c3)CC2)nnc1-c1ccncc1, the cell count is reported as 689 and the inhibition is reported as -5.1% (inactive).
In the case of Cn1c(=O)c(=O)n(C)c2cc(S(=O)(=O)N3CCN(c4cccc(C(F)(F)F)c4)CC3)ccc21, the cell count is reported as 334 and the inhibition is reported as -2.2% (inactive).
In the case of c1ccc(N2CCN(Cc3ccnc4ccccc34)CC2)cc1, the inhibition is reported as 5.4% (inactive) and the cell count is reported as 424.

— PubChem BioAssay
